Data published in publication PMC5540273 (PLoS ONE, 2017).
“And” between values parts separate entries of the source, which are not always exact repeats. Equal entries are not always repeated. Where two headings read alike, the source gives them in different places.

Tests used:
[1] = tested on: T1, RSK2(Kin.Dom.1-N-terminal); conditions: concentration: 1 μM, replicates: in singlicate, n = 1
T1 construct: gene RPS6KA3

[2] = tested on: T2, RSK2(Kin.Dom.2-C-terminal); conditions: concentration: 1 μM, replicates: in singlicate; n = 1
T2 construct: gene RPS6KA3

[3] = tested on: T3, RSK3(Kin.Dom.1-N-terminal); conditions: concentration: 1 μM, replicates: in singlicate, n = 1
T3 construct: gene RPS6KA2

[4] = tested on: T4, RSK3(Kin.Dom.2-C-terminal); conditions: concentration: 1 μM, replicates: in singlicate, n = 1
T4 construct: gene RPS6KA2

[5] = tested on: T5, RSK4(Kin.Dom.1-N-terminal); conditions: concentration: 1 μM, replicates: in singlicate, n = 1
T5 construct: gene RPS6KA6

[6] = tested on: T6, RSK4(Kin.Dom.2-C-terminal); conditions: concentration: 1 μM, replicates: in singlicate, n = 1
T6 construct: gene RPS6KA6

S6K1 = conditions: concentration: 1 μM, replicates: in singlicate, n = 1
SBK1 = conditions: concentration: 1 μM, replicates: in singlicate, n = 1
SGK2 = conditions: concentration: 1 μM, replicates: in singlicate, n = 1
SGK3 = conditions: concentration: 1 μM, replicates: in singlicate, n = 1
SGK = conditions: concentration: 1 μM, replicates: in singlicate, n = 1
SIK2 = conditions: concentration: 1 μM, replicates: in singlicate, n = 1
SIK = conditions: concentration: 1 μM, replicates: in singlicate, n = 1
SLK = conditions: concentration: 1 μM, replicates: in singlicate, n = 1
SNARK = tested on: T7, SNARK; conditions: concentration: 1 μM, replicates: in singlicate, n = 1
T7 construct: gene NUAK2

SNRK = conditions: concentration: 1 μM, replicates: in singlicate, n = 1
SRC = conditions: concentration: 1 μM, replicates: in singlicate, n = 1
SRMS = conditions: concentration: 1 μM, replicates: in singlicate; n = 1
SRPK1 = conditions: concentration: 1 μM, replicates: in singlicate, n = 1
SRPK2 = conditions: concentration: 1 μM, replicates: in singlicate, n = 1
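Also: KINOMEscan kinase panel screen.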

NCCNS(=O)(=O)c1ccc(-c2ccnc3[nH]ccc23)cc1 [GSK977617]
%Inh ([1]; 1 µM): 79% and 60%
%Inh [2]: 0%
%Inh ([3]; 1 µM): 40% and 14%
%Inh ([4]; 1 µM): 29% and 22%
%Inh ([5]; 1 µM): 54% and 23%
%Inh ([6]; 1 µM): 48% and 37%
%Inh (S6K1; 1 µM): 71% and 73%
%Inh (SBK1; 1 µM): 79% and 57%
%Inh (SGK2; 1 µM): 24% and 4%
%Inh (SGK3; 1 µM): 57% and 44%
%Inh (SGK; 1 µM): 45% and 33%
%Inh (SIK2; 1 µM): 12% and 0%
%Inh (SIK; 1 µM): 21% and 0%
%Inh (SLK; 1 µM): 89% and 75%
%Inh (SNARK; 1 µM): 89% and 82%
%Inh (SNRK; 1 µM): 16% and 0%
%Inh (SRC; 1 µM): 11% and 0%
%Inh (SRMS): 0%
%Inh (SRPK1; 1 µM): 87% and 65%
%Inh (SRPK2; 1 µM): 6% and 0%

CCc1ccnc(/C=C/c2n[nH]c3cc(Sc4ccccc4C(=O)NC)ccc23)c1
%Inh [1]: 8%
%Inh [2]: 0%
%Inh [3]: 13%
%Inh [4]: 6%
%Inh [5]: 18%
%Inh [6]: 12%
%Inh (S6K1): 6%
%Inh (SBK1): 16%
%Inh (SGK2): 0%
%Inh (SGK3): 24%
%Inh (SGK): 0%
%Inh (SIK2): 0%
%Inh (SIK): 0%
%Inh (SLK): 0%
%Inh (SNARK): 10%
%Inh (SNRK): 0%
%Inh (SRC): 4%
%Inh (SRMS): 100%
%Inh (SRPK1): 53%
%Inh (SRPK2): 0%

COc1cc2ncn(-c3cc(OCc4sccc4Cl)c(C(N)=O)s3)c2cc1OC [GSK448459]
%Inh [1]: 30%
%Inh [2]: 21%
%Inh [3]: 10%
%Inh [4]: 0%
%Inh [5]: 14%
%Inh [6]: 20%
%Inh (S6K1): 3%
%Inh (SBK1): 4%
%Inh (SGK2): 0%
%Inh (SGK3): 0%
%Inh (SGK): 0%
%Inh (SIK2): 13%
%Inh (SIK): 8%
%Inh (SLK): 99%
%Inh (SNARK): 80%
%Inh (SNRK): 0%
%Inh (SRC): 0%
%Inh (SRMS): 0%
%Inh (SRPK1): 88%
%Inh (SRPK2): 0%

COc1ccc(COc2cc(-n3cnc4ccccc43)sc2C(N)=O)cc1 [GSK1024304]
%Inh [1]: 18%
%Inh [2]: 16%
%Inh [3]: 17%
%Inh [4]: 5%
%Inh [5]: 2%
%Inh [6]: 23%
%Inh (S6K1): 0%
%Inh (SBK1): 0%
%Inh (SGK2): 10%
%Inh (SGK3): 1%
%Inh (SGK): 0%
%Inh (SIK2): 0%
%Inh (SIK): 0%
%Inh (SLK): 9%
%Inh (SNARK): 2%
%Inh (SNRK): 0%
%Inh (SRC): 0%
%Inh (SRMS): 0%
%Inh (SRPK1): 29%
%Inh (SRPK2): 0%

Nc1nc(-c2ccc3c(N)n[nH]c3c2)cc(N2CCCC2)n1 [GSK2227430]
%Inh [1]: 0%
%Inh [2]: 0%
%Inh [3]: 20%
%Inh [4]: 17%
%Inh [5]: 0%
%Inh [6]: 0%
%Inh (S6K1): 0%
%Inh (SBK1): 8%
%Inh (SGK2): 0%
%Inh (SGK3): 8%
%Inh (SGK): 0%
%Inh (SIK2): 0%
%Inh (SIK): 0%
%Inh (SLK): 0%
%Inh (SNARK): 3%
%Inh (SNRK): 0%
%Inh (SRC): 0%
%Inh (SRMS): 0%
%Inh (SRPK1): 4%
%Inh (SRPK2): 0%

O=C1Cc2cc(Nc3nc(NCc4cccc(S(=O)(=O)C(F)(F)F)c4)ncc3C(F)(F)F)ccc2N1
%Inh [1]: 37%
%Inh [2]: 15%
%Inh [3]: 8%
%Inh [4]: 0%
%Inh [5]: 35%
%Inh [6]: 0%
%Inh (S6K1): 0%
%Inh (SBK1): 0%
%Inh (SGK2): 2%
%Inh (SGK3): 33%
%Inh (SGK): 10%
%Inh (SIK2): 0%
%Inh (SIK): 6%
%Inh (SLK): 0%
%Inh (SNARK): 0%
%Inh (SNRK): 0%
%Inh (SRC): 0%
%Inh (SRMS): 0%
%Inh (SRPK1): 0%
%Inh (SRPK2): 6%

N#Cc1ccc(-c2cc(-c3c[nH]nc3-c3ccccn3)ccn2)cc1 [GW693028]
%Inh [1]: 0%
%Inh [2]: 24%
%Inh [3]: 0%
%Inh [4]: 0%
%Inh [5]: 0%
%Inh [6]: 28%
%Inh (S6K1): 4%
%Inh (SBK1): 4%
%Inh (SGK2): 0%
%Inh (SGK3): 0%
%Inh (SGK): 0%
%Inh (SIK2): 0%
%Inh (SIK): 0%
%Inh (SLK): 6%
%Inh (SNARK): 0%
%Inh (SNRK): 0%
%Inh (SRC): 0%
%Inh (SRMS): 0%
%Inh (SRPK1): 0%
%Inh (SRPK2): 0%

C[C@@H](Oc1cc(-n2cnc3ccc(NC(=O)NC(C)(C)C)cc32)sc1C(N)=O)c1ccccc1Cl [GSK346294]
%Inh [1]: 0%
%Inh [2]: 11%
%Inh [3]: 0%
%Inh [4]: 9%
%Inh [5]: 0%
%Inh [6]: 26%
%Inh (S6K1): 0%
%Inh (SBK1): 0%
%Inh (SGK2): 10%
%Inh (SGK3): 19%
%Inh (SGK): 0%
%Inh (SIK2): 0%
%Inh (SIK): 0%
%Inh (SLK): 59%
%Inh (SNARK): 21%
%Inh (SNRK): 0%
%Inh (SRC): 0%
%Inh (SRMS): 0%
%Inh (SRPK1): 20%
%Inh (SRPK2): 12%

c1ccc(-c2cc(-c3c[nH]nc3-c3ccccn3)ccn2)cc1 [GW576604]
%Inh [1]: 0%
%Inh [2]: 0%
%Inh [3]: 0%
%Inh [4]: 4%
%Inh [5]: 0%
%Inh [6]: 8%
%Inh (S6K1): 0%
%Inh (SBK1): 0%
%Inh (SGK2): 0%
%Inh (SGK3): 0%
%Inh (SGK): 0%
%Inh (SIK2): 0%
%Inh (SIK): 0%
%Inh (SLK): 0%
%Inh (SNARK): 0%
%Inh (SNRK): 0%
%Inh (SRC): 0%
%Inh (SRMS): 0%
%Inh (SRPK1): 24%
%Inh (SRPK2): 9%

Cl.Nc1ncnc2occ(-c3ccc(NC(=O)Nc4cc(C(F)(F)F)ccc4F)cc3)c12 [SB-707548]
%Inh [1]: 25%
%Inh [2]: 27%
%Inh [3]: 67%
%Inh [4]: 77%
%Inh [5]: 0%
%Inh [6]: 39%
%Inh (S6K1): 81%
%Inh (SBK1): 2%
%Inh (SGK2): 9%
%Inh (SGK3): 19%
%Inh (SGK): 0%
%Inh (SIK2): 0%
%Inh (SIK): 0%
%Inh (SLK): 98%
%Inh (SNARK): 0%
%Inh (SNRK): 0%
%Inh (SRC): 30%
%Inh (SRMS): 4%
%Inh (SRPK1): 50%
%Inh (SRPK2): 40%
